The text below walks through data of PubChem BioAssay (NCI).

Where “and” joins values, the source holds several entries; their conditions need not be identical. Equal entries are not always repeated. Compounds without any hit were thinned out: in the full panel of roughly 83,000, 20% have a hit.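 Activity criterion: percent growth below 10, measured after cells in 96-well plates were exposed to a single compound concentration for 48 hours.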 Calls of active or inactive are those of the source.

In the experiment the test system is MDA-MB-468 breast. The experiment can be described thus: NCI-60 one-dose screen, 48 h (100 = growth as untreated, 0 = no growth, -100 = all killed). The conditions noted are these: 10 µM unless noted.
Take `O=C(CCCn1c(=O)c2sc3ccccc3c2n2nnc(-c3ccccc3)c12)NCCc1cnc[nH]1`: the growth is -42.1% (active). Turning to `Nc1cc(F)ccc1[N+](=O)[O-]`, the growth is 100% (inactive). Under `Cc1cc(Nc2nc(N3CCOCC3)nc3ccccc23)n[nH]1` stands 55.9% (inactive); under `O=C(CCl)Nc1ccc(NC(=O)c2cc(Cl)ccc2O)c(Cl)c1`, 79.7% (inactive); under `O=[N+]([O-])c1ccc(Oc2nc(Nc3ccc(O[C@H]4CO[C@H]5[C@@H]4OC[C@@H]5O)c(Cl)c3)ncc2F)c(Cl)c1`, 15.8% (inactive). Consider `CCOC(=O)Cn1c(-c2nonc2NC(=O)c2ccccc2F)nc2ccccc21`, for which the growth was 76% (inactive). Under `CCCOC(=O)c1ccc2c(c1)[N+](=O)C(C(=O)c1ccccc1)=C(C(F)(F)F)[N+]2=O` stands -81.4% (active); under `Cc1cc(CC(=O)O)n(C)c1C(=O)c1ccc(Cl)cc1`, 101% (inactive); under `CC(=O)Nc1cc(N2CCOCC2)c2nc(NC(=O)c3[nH]c(C)c(Cl)c3Cl)sc2c1`, 47.7% (inactive). Turning to `COc1cc2c(cc1-c1c(C)noc1C)ncc1nc(C3CCCC3)n([C@H](C)COC(F)F)c12`, the growth is 32.7% (inactive). `COc1cccc(/C=C2\COc3ccc(O)cc3C2=O)c1OC`: the growth is 43.9% (inactive).

In the case of `COc1c(Cl)cc(Cl)c2ccc(C=C3C(=O)NC(=S)NC3=O)nc12`, the growth is 108% (inactive). `CC(C)C/C(=N\NC(=O)c1ccncc1)c1cc(Cl)ccc1O`: the growth was -1.67% (active). For the compound `CCOC(=O)CNP(=O)(OC[C@@H](Cc1ccccc1)NC(=O)c1cc2ccccc2s1)Oc1ccccc1` (stereo not given in full), the growth was -5% (active).

Take `N#C/C(=C\c1ccc(Br)cc1)n1nnc2cccc(F)c21`: the growth is -0.554% (active). Turning to `CC(=O)Nc1cccc2c1CCCC2`, the growth was 100% (inactive) and 91.1% (inactive). For the compound `CCOC(=O)C(=Cc1ccc(-c2ccccc2)cc1)C(=O)OCC`, the growth is 53% (inactive). `O=C(CCC(=O)N(CCO)CCO)N(CCO)CCO`: the growth is 110% (inactive). The figure for `CCOP(=O)(O)OP(=O)(O)OCC` is 107% (inactive). `COc1cc(/C=C/c2cc(/C=C/c3ccc(O)c(OC)c3)n(C(=O)Cc3ccccc3)n2)ccc1O`: the growth is -4.29% (active). The figure for `C=CCC(OC(C)=O)c1ccc(OC)c(OC)c1` (stereo not given) is 125% (inactive); for `CC1(C)CN(CCNc2nccc(-c3c(-c4cccc(O)c4)nc4sccn34)n2)S(=O)(=O)N1` it is 81% (inactive).

On to `COC(=O)c1ccc(NC(=S)N2CCc3ccc([N+](=O)[O-])cc3C2)cc1O`, for which the growth was 94.2% (inactive). On to `CCCCCC(/C=N\NC(=S)N/N=C/C(=C/c1ccccc1)CCCCC)=C\c1ccccc1`, for which the growth was 47.4% (inactive). Under `Cn1c2c(c3ccc(Cl)cc31)-n1cccc1C2=O` stands 104% (inactive); under `CNc1cc2nc3cc(NC)c(C)cc3cc2cc1C`, -11.5% (active); under `O=C1CN(CCN2CC(=O)NC(=O)C2)CC(=O)N1`, 94.8% (inactive). As to `COCCCNCC(=O)Nc1c(C)cccc1C`, the growth is 112% (inactive). Under `CCOC(=O)c1ccc2c(c1)c1c(C)c3cnccc3c(C)c1n2C` stands -81.8% (active); under `CN1CCN(c2cnc(C(=O)Nc3cc(F)cc4cccnc34)cn2)CC1`, 9.54% (active); under `O=C1Nc2ccccc2/C1=C/C(=O)c1ccc(N2CCCCC2)cc1`, 80% (inactive).

As for `CCOC(=O)n1cc(C2=C(c3cn(C)c4ccccc34)COC2=O)c2ccccc21`, the growth is 29.5% (inactive). Under `CC(CN(C)C)CN1c2ccccc2CCc2ccccc21` (stereo not given) stands 41.7% (inactive); under `COc1ccc(C(=O)c2cc(OC)c(C)c(OC)c2)cc1OC(=O)CCl`, 38.3% (inactive); under `COc1ccc(/C=C/C(=O)Nc2cccnc2Nc2ccc(F)cc2)cc1`, 84% (inactive). Under `O=C1C=CC(=O)N1c1cccc(Cl)c1` stands 86.7% (inactive); under `O=C(Cn1ccc2ccccc21)Nc1ccc(-c2nc3ccccc3s2)cc1`, -50.2% (active). On to `O=C1NCN(CCO)CN1`, for which the growth is 99.9% (inactive).

On to `COc1ccc(-n2nc(C)c3c(Oc4ccc(NC(=O)Nc5c(Cl)cccc5Cl)cc4)ncnc32)cc1`, for which the growth was 107% (inactive). Under `Fc1ccccc1Nc1ccc2nnc(-c3ccncc3)n2n1` stands 105% (inactive).
